Screening results: PubChem BioAssay, Broad Institute
SIRT5 inh = inhibitors of human sirtuin-5 desuccinylase; inhibition, % at 15 µM; AID 652115; Purified SirT5, succinyl-peptide AMC, trypsin-coupled fluorescence; Q9NXA8; actives 1.1% (n = 330,000); in the data active means inhibition above about 15%
FGF22 binding = binders of recombinant human FGF22 by thermal shift; actives 1.5% (n = 340,000); SYPRO orange fluorescence; percent of sucrose octasulfate shift, DMSO zero; AID 651658; activity (Tm shift, normalised), % at 9.99 µM;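 active means mean Tm shift, scaled 0 neutral to 100 positive control, at about 1.3% or above, every replicate too, limit read from the data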
PvdQ acylase = blocks Pseudomonas aeruginosa PvdQ acylase activity; AID 488965; inhibition, % at 10 µM; actives 0.063% (n = 340,000); purified PvdQ acylase, fluorescence plate reader; in the data active means inhibition above about 30%, passing the limit was not always enough
CDK5 inh = CDK5/p35 (human) kinase inhibition; actives 0.01% (n = 330,000); Recombinant CDK5/p35, ADP-Glo luminescence, 60 min; inhibition, % at 10 µM; Q00535+Q15078;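 active means highest replicate inhibition of at least 50% and at least 75% of replicates reaching 50%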
PglD inh = blocks C. jejuni PglD acetyltransferase activity; actives 0.098% (n = 360,000); inhibition, % at 12.5 µM; purified PglD enzyme, DTNB colorimetric CoA detection; in the data active means inhibition above about 16%, passing the limit was not always enough
dFosB activator = mouse delta FosB homodimer activation; activation, % at 25 µM; purified delta FosB, TAMRA-CDK5 oligo fluorescence polarization; percent of positive-control signal above neutral wells; AID 493131; P13346; actives 0.99% (n = 340,000);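 active means mean activation above about 17%, with every replicate also reaching it, limit read from the data, passing the limit was not always enough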
Target sequence (P13346 whole entry, looked up): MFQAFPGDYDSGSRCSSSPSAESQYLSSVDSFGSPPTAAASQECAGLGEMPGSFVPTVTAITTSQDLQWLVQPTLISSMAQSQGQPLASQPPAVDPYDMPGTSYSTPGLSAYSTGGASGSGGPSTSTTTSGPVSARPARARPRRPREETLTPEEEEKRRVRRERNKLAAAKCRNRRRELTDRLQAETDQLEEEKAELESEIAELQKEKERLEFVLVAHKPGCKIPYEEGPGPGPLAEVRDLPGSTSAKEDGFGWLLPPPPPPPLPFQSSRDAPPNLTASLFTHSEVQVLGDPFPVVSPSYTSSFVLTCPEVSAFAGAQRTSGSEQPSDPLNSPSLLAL
Hits are given with their value; n = inactive; x = not tested or not shown. A selection: hits, their analogues and other compounds. The true share with any hit is near 2.8%.

SMILES | SIRT5 inh | FGF22 binding | PvdQ acylase | CDK5 inh | PglD inh | dFosB activator
Cc1ccc(S(=O)(=O)NCCC(=O)Nc2ccc(Cl)c(Cl)c2)cc1C | n | 47 | n | n | x | n
N#CCC(=O)N/N=C/c1ccc(Cl)cc1 | n | n | n | n | n | n
CN(C)CC(=O)N1[C@H](CO)[C@H](c2ccccc2)C12CN(CCC(F)(F)F)C2 | n | n | x | x | x | x
CCOC(=O)C1=C(C)Nc2ccccc2N=C1NC(=O)Cc1ccc(OC)cc1 | x | x | n | n | n | n
O=C(C[C@@H]1CC[C@H]2[C@@H](COC[C@@H](O)CN2S(=O)(=O)c2ccc(Cl)cc2)O1)N[C@H]1CCN(Cc2ccccc2)C1 | n | n | x | x | n | x
O=C(c1cccnc1)N1CCCCN2[C@H](CO)[C@@H](c3ccc(C#Cc4ccccn4)cc3)[C@@H]2C1 | 31 | n | x | x | n | x
O=C(O)c1cc(-c2ccccc2)on1 | n | n | n | n | n | n
COc1ccc(-c2nn(CCC(=O)O)cc2/C=C2\SC(N)=NC2=O)cc1OC | 28 | n | n | n | x | n
O=c1c2c(-c3ccccc3)csc2ncn1/N=C/c1ccc(O)c([N+](=O)[O-])c1 | x | 44 | n | n | x | n
O=C(N/N=C1/CCCc2ccccc21)c1cc([N+](=O)[O-])cc([N+](=O)[O-])c1 | n | 42.9 | x | x | x | x
CCCN1C[C@@H](C)[C@H](OC)CN(C)C(=O)c2ccc(NC(=O)Nc3cccc(F)c3)cc2OC[C@@H]1C | 18 | n | x | x | n | x
COc1ccc2c3c(n(C)c2c1)[C@H](CO)N(C(=O)CC1CC1)CC31CN(C(=O)C2CCC2)C1 | n | n | x | x | x | x
COc1ccc(CC(=O)Nc2ccc(-c3noc(COc4ccccc4C)n3)cc2)cc1 | x | x | n | n | n | n
CN(C)C(=O)c1ccc(-c2ccc3c(c2)[C@@H]2[C@@H](CCN2C(=O)c2ccccn2)[C@H](CO)N3)cc1 | x | n | x | x | n | x
COC(=O)[C@@]12C[C@@H](CC(=O)NCc3ccc(C)o3)C(=O)N(Cc3ccccc3)C1=CCC(C)(C)C2 | n | n | x | x | x | x
O=C(c1cnccn1)N1CC(=O)N2[C@@H](CO)[C@H](c3ccc(C#CC4CC4)cc3)[C@@H]2C1 | 23 | x | x | x | x | x
Cc1ccc(S(=O)(=O)Nc2ccc3c(c2)C(=O)N([C@H](C)CO)C[C@@H](C)[C@H](CN(C)S(=O)(=O)c2ccc(Cl)cc2)OCCCC[C@H](C)O3)cc1 | n | n | x | x | x | x
CC(C(=O)NC(N)=O)N1C(=O)NC(c2ccccc2)(c2ccccc2)C1=O (configuration not stated) | 19 | n | n | n | n | n
CC(=O)N1[C@H](C)C=C[C@]1(Cc1ccccc1)C(=O)NCc1cc(F)cc(C(F)(F)F)c1 | 23 | n | n | n | n | n
COCC#Cc1ccc2c(c1)O[C@H](CN(C)S(=O)(=O)c1ccc(F)cc1)[C@@H](C)CN([C@@H](C)CO)S2(=O)=O | n | n | x | x | n | x
COc1ccc(S(=O)(=O)N2CCOCC2)cc1NC(=O)CSc1n[nH]c(C(C)C)n1 | 20 | n | n | n | n | n
CCOC(=O)Cn1c(C)cc(COC)c(C#N)c1=O | x | 43.0 | n | n | x | n
COc1cc(OC)c(NC2c3ccccc3C(=O)N2c2cc(C)ccn2)cc1Cl (configuration not stated) | n | 3.4 | n | n | n | n
CCCCCOc1ccc(Br)cc1CSC(=N)N | n | 44 | n | n | x | n
C[C@@H]1CN([C@H](C)CO)C(=O)Cc2cc(NC(=O)Cc3ccccc3)ccc2O[C@H]1CN(C)S(=O)(=O)c1ccc(Cl)cc1 | n | n | x | x | n | x
C[C@@H]1CN([C@@H](C)CO)C(=O)c2cccc(NS(=O)(=O)c3ccc(F)cc3)c2O[C@H]1CN(C)C(=O)Nc1ccccc1 | 22.0 | n | x | x | n | x
CCCNC(=O)N1[C@H](CO)[C@H](c2ccccc2C2=CCCC2)[C@@H]1C#N | n | n | x | x | x | x
CCN1[C@H](C(=O)NCCCN(C)C)[C@@H](CO)[C@@H]2Cn3c(ccc(-c4ccccc4OC)c3=O)[C@@H]21 | n | x | x | x | x | x
CN(C)C(=O)c1cccc(-c2ccccc2[C@H]2[C@@H](C#N)N(C(=O)C3CCCC3)[C@H]2CO)c1 | n | x | x | x | x | x
C[C@]12CCC(=O)C=C1CC[C@@H]1[C@@H]2[C@@H](O)C[C@]2(C=O)[C@@H](C(=O)CO)CC[C@@H]12 | n | n | n | n | n | n
